# Target: T1, Methionyl-tRNA synthetase, putative (Leishmania donovani (strain BPK282A1)) (UniProt E9BF75)
# T1 sequence (whole entry): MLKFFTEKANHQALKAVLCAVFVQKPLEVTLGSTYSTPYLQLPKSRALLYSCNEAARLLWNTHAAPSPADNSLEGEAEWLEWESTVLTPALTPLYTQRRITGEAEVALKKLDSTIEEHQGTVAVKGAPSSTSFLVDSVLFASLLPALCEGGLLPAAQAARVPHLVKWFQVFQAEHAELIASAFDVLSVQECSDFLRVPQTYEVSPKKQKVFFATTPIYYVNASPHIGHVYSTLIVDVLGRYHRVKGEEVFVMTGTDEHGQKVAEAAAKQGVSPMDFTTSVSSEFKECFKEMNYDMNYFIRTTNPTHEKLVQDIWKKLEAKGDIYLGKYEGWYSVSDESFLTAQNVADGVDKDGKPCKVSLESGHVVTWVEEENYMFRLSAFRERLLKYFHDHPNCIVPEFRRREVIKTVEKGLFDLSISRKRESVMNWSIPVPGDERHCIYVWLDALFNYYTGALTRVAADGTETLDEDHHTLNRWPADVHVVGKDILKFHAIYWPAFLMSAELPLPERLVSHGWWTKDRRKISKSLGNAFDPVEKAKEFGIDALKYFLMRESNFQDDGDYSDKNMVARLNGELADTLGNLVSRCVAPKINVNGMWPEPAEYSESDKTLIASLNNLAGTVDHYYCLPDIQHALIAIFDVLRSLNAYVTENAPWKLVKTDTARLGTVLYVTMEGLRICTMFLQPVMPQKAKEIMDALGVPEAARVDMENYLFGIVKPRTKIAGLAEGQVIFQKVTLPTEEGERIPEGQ
# Assay: Leishmania donovani Methionine tRNA synthetase (LdMetRS):v7. Dose response assay
# Format: functional
# Set-up: conc 80 nM, time 150 minutes
smiles,measurement,setting,value
COc1ccccc1C(=O)NC(c1ccccn1)[C@H]1CC[C@H](CN)CC1 (stereo not given in full),PXC50,"BOTTOM -1.193557467, HILLSLOPE 1.40396169, MAX_EFFECT 57.36568458, TOP 100.0",4.08
same,PXC50,"BOTTOM -5.444679276, HILLSLOPE 1.669546179, MAX_EFFECT 75.83892617, TOP 100.0",4.3
same,PXC50,"BOTTOM -12.31313032, HILLSLOPE 1.366255023, MAX_EFFECT 79.86111111, TOP 100.0",4.41
same,PXC50,MAX_EFFECT 0.790513834,< 4
same,PXC50,MAX_EFFECT 6.349206349,< 4
OCCNc1nc(Nc2cccc(OC(F)(F)F)c2)nc2ccsc12,PXC50,"BOTTOM -3.252318024, HILLSLOPE 0.711277169, MAX_EFFECT 57.23140496, TOP 100.0",4.23
same,PXC50,MAX_EFFECT 49.7098646,< 4
same,PXC50,MAX_EFFECT 49.77973568,< 4
COC(=O)CNC(=O)c1cccc(C(=O)N(C)c2ccccc2)c1,PXC50,MAX_EFFECT 1.22591944,< 4
same,PXC50,MAX_EFFECT 1.449275362,< 4
same,PXC50,MAX_EFFECT -3.401360544,< 4
Cc1nc(CN(C)C(=O)c2ccc(Cn3cnnn3)cc2)cs1,PXC50,MAX_EFFECT 1.360544218,< 4
same,PXC50,MAX_EFFECT 4.347826087,< 4
same,PXC50,MAX_EFFECT 4.72854641,< 4
Cc1cc(C)n(-c2nc(N3CCCC(O)C3)c3c4c(sc3n2)CCCC4)n1 (stereo not given),PXC50,MAX_EFFECT 1.492537313,< 4
same,PXC50,MAX_EFFECT 6.004140787,< 4
same,PXC50,MAX_EFFECT 6.832298137,< 4
same,PXC50,MAX_EFFECT 7.036247335,< 4
Cn1ncc2c(NCCO)nc(Nc3ccccc3S(N)(=O)=O)nc21,PXC50,MAX_EFFECT 2.127659574,< 4
same,PXC50,MAX_EFFECT 3.652968037,< 4
same,PXC50,MAX_EFFECT 13.39622642,< 4
COC(=O)c1cnc(Nc2cccc(C(F)(F)F)c2)c(S(N)(=O)=O)c1,PXC50,MAX_EFFECT 3.50877193,< 4
same,PXC50,MAX_EFFECT 6.168224299,< 4
same,PXC50,MAX_EFFECT 6.615776081,< 4
NS(=O)(=O)c1cccnc1Nc1cc(F)cc(C(F)(F)F)c1,PXC50,MAX_EFFECT 3.956834532,< 4
same,PXC50,MAX_EFFECT 8.551068884,< 4
same,PXC50,MAX_EFFECT 8.583690987,< 4
Cn1ncc2c(NCCO)nc(NCCN3CCOCC3)nc21,PXC50,MAX_EFFECT 4.109589041,< 4
same,PXC50,MAX_EFFECT 10.0,< 4
same,PXC50,MAX_EFFECT 11.56069364,< 4
Cn1ncc2c(NCCO)nc(Nc3ccncc3)nc21,PXC50,MAX_EFFECT 4.449648712,< 4
same,PXC50,MAX_EFFECT 5.518763797,< 4
same,PXC50,MAX_EFFECT -0.37037037,< 4
Cn1ncc2c(Nc3ccc(F)c(F)c3)nc(NCCO)nc21,PXC50,MAX_EFFECT 4.750593824,< 4
same,PXC50,MAX_EFFECT 5.660377358,< 4
same,PXC50,MAX_EFFECT 14.59227468,< 4
NC1CCOc2c(Cl)cc(Cl)cc21 (stereo not given),PXC50,MAX_EFFECT 4.805491991,< 2.7
same,PXC50,MAX_EFFECT 6.273764259,< 3
same,PXC50,MAX_EFFECT 11.76470588,< 2.7
same,PXC50,MAX_EFFECT 23.54211663,< 3
NS(=O)(=O)c1ccc(Nc2ncccc2S(N)(=O)=O)cc1,PXC50,MAX_EFFECT 6.072106262,< 4
same,PXC50,MAX_EFFECT 13.21585903,< 4
same,PXC50,MAX_EFFECT 15.90909091,< 4
CCc1cccc(Nc2nc(NCCO)c3cnn(C)c3n2)c1,PXC50,MAX_EFFECT 6.404958678,< 4
same,PXC50,MAX_EFFECT 25.11013216,< 4
same,PXC50,MAX_EFFECT 42.00385356,< 4
Cn1ncc2c(NCCO)nc(Nc3ccc(O)cc3)nc21,PXC50,MAX_EFFECT 7.728337237,< 4
same,PXC50,MAX_EFFECT 8.34914611,< 4
same,PXC50,MAX_EFFECT 13.02428256,< 4
CC(C)c1ccc(CS(=O)(=O)Cc2nc(N)nc(N(C)C)n2)cc1,PXC50,MAX_EFFECT 8.163265306,< 4
same,PXC50,MAX_EFFECT 10.86956522,< 4
same,PXC50,MAX_EFFECT 13.83537653,< 4
CN(C)c1nc(N(C)C)c2cnn(C)c2n1,PXC50,MAX_EFFECT 10.25145068,< 4
same,PXC50,MAX_EFFECT 21.69421488,< 4
same,PXC50,MAX_EFFECT 22.46696035,< 4

# — ChEMBL document CHEMBL3988442, “University of Dundee, Small-Polar-MMV Screening Library” (2021)
